Among the data in the antibiotic and cytotoxicity screens of Wong et al. (2023) are growth inhibition call values, retold here.

The whole screen tested about 39,000 compounds, of which about 500 (1.3%) were called active. Many of the other results were omitted from the sample, so actives are more common in it than they were.

This assay concerns S. aureus RN4220. The assay can be described thus: growth inhibition call (relative growth <= 0.2). To be noted: 50 µM.
For the compound `C[C@@H]1CN([C@H](C)CO)C(=O)c2cccc(NC(=O)CCCCCC(=O)Nc3ccccc3N)c2O[C@@H]1CN(C)Cc1ccc(-c2ccccc2)cc1`, the growth inhibition call was “inactive”.

Regarding `C[C@H]1CN([C@@H](C)CO)C(=O)c2cccc(NC(=O)Nc3ccc(C(F)(F)F)cc3)c2O[C@H]1CN(C)C(=O)Nc1ccc2c(c1)OCO2`, the growth inhibition call is “active”.

Take `C[C@@H](N)c1ccc(F)cc1F`: the growth inhibition call is “inactive”.

In the case of `NC(=O)c1cc[n+](CC2=C(C(=O)[O-])N3C(=O)C(NC(=O)Cc4cccs4)C3SC2)cc1` (centres undefined), the growth inhibition call was “active”. Turning to `C/C=C/c1ccc2c(c1)O[C@@H](CN(C)C(=O)c1ccc3c(c1)OCO3)[C@@H](C)CN([C@@H](C)CO)S2(=O)=O`, the growth inhibition call is “inactive”. The value for `C[C@H](CO)N1C[C@H](C)[C@@H](CN(C)Cc2ccc(C(F)(F)F)cc2)OCCCC[C@H](C)Oc2ccc(NC(=O)c3ccncc3)cc2C1=O` was “inactive”; that for `O=C(O)c1ccc2cc(-c3ccc(O)c(C45CC6CC(CC(C6)C4)C5)c3)ccc2c1` was “active”. On to `Cn1cnc(CCNC(=O)C[C@H]2CC[C@@H]3[C@H](COC[C@@H](O)CN3C(=O)Nc3ccc(Cl)cc3)O2)c1`, for which the growth inhibition call was “inactive”. The same measure for `C[C@H](CO)N1C[C@H](C)[C@H](CN(C)C(=O)Nc2ccc(C(F)(F)F)cc2)Oc2c(NC(=O)C3CCCCC3)cccc2C1=O`: “inactive”; for `COc1cc(C2c3cc4c(cc3C(OC3OC5COC(C)OC5C(O)C3O)C3COC(=O)C23)OCO4)cc(OC)c1O` (centres undefined): “inactive”. `COCC(=O)N1C[C@@H](C)[C@@H](OC)CN(C)C(=O)c2cc(NC(=O)Nc3cccc(F)c3)ccc2OC[C@H]1C`: the growth inhibition call is “inactive”. The value for `C[C@H]1CNC(=O)O1` was “inactive”. The same measure for `CN(C)[C@@H]1C(=O)[C@@H](C(=O)NCNCCCC[C@H](N)C(=O)O)C(=O)[C@@]2(O)C(=O)[C@@H]3C(=O)c4c(O)cccc4[C@@](C)(O)[C@H]3C[C@@H]12`: “inactive”; for `CC(C)NC(=O)N(C)C[C@H]1Oc2ccc(NS(=O)(=O)c3cn(C)cn3)cc2C(=O)N([C@@H](C)CO)C[C@H]1C`: “inactive”; for `O=C(C[C@H]1CC[C@H]2[C@@H](COC[C@@H](O)CN2C(=O)c2ccncc2)O1)NC1CCC1`: “inactive”. Regarding `CO[C@H]1CN(C)C(=O)c2ccc(NC(=O)Nc3cccc(F)c3)cc2OC[C@H](C)N(C(=O)Nc2c(C)noc2C)C[C@@H]1C`, the growth inhibition call was “inactive”. The value for `CO[C@H](CN(C)C(=O)C1CCOCC1)[C@@H](C)CN(C(=O)Nc1ccc(C(F)(F)F)cc1)[C@H](C)CO` was “active”; that for `CCCNC(=O)c1cc2c(c(-c3cccc(-c4cccc(F)c4)c3)n1)[C@@H](CCO)N([S@](=O)C(C)(C)C)C2` was “inactive”. Regarding `COc1cc(N2CCC(N(C)C)CC2)ccc1Nc1ncc(Cl)c(Nc2ccccc2P(C)(C)=O)n1`, the growth inhibition call is “inactive”. The value for `O=C(C[C@H]1CC[C@@H]2[C@H](COC[C@H](O)CN2C(=O)Nc2ccc(Cl)cc2)O1)NCCc1ccncc1` was “inactive”.
